Active and inactive are the calls of the source.

The target in one assay is Albumin (Bos taurus) (UniProt P02769). Briefly: bovine serum albumin binders on microarray, profiling panel, artefact control for SMM control protein annotation, biochemical, small-molecule microarray, Alexa647 label, 635/667 nm fluorescence (AID 1118).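 Also: score merges 667 nm emission intensity and signal-to-noise per printed compound spot.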 Particulars: BSA-A647 binding, fluorescence 635 nm, higher = more signal.
Assay [1] can be described thus: small-molecule microarray binders of probe aXIP, primary screen, biochemical, NeuroSMM set, 635/667 nm fluorescence (AID 1119).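 Also: probe is the protein aXip251-270 applied at 1 µg/mL to compound-printed slides; binding of probe to printed compounds measured as 667 nm fluorescence plus signal to noise.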 Particulars: higher = more signal, called active from +8 up or from −8 down.
Assay [2] in a line: small-molecule binders of probe aNOTCH3, primary screen, biochemical, small-molecule microarray, 635/667 nm fluorescence (AID 1120).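 Also: probe is a biotin-tagged antibody raised against NOTCH3 rather than NOTCH3 protein; score merges spot fluorescence near 667 nm with spot signal to noise.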 Particulars: higher = more signal.
The nature of assay [3]: small-molecule binders of probe aNOTCH2, primary screen, biochemical, small-molecule microarray, 635/667 nm fluorescence (AID 1121).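 Also: score merges feature fluorescence read at 667 nm with its signal to noise.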 The settings on record: higher = more signal.
The target in assay [4] is Carbonic anhydrase 2 (Homo sapiens) (UniProt P00918). Put plainly: CAII small-molecule binders, profiling panel, biochemical, small-molecule microarray, Alexa647-labelled CAII (AID 1122). The settings on record: CAII-A647 binding fluorescence, higher = more signal.
Assay [5] in a line: COS7 lysate on small-molecule microarray, probe aHis, 635 nm (AID 1123).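 Also: z-score combines 667nm fluorescence intensity with signal-to-noise per printed compound spot.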 Particulars: COS7 cell lysate, fluorescence, higher = more signal.
Assay [6] is described as follows: compound binding in COS7 lysate, probe aLAP1, primary screen, cell lysate, small-molecule microarray (AID 1124).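 Also: lysate comes from COS7 cells expressing LAP1 and is applied at 0.3 µg/mL; score merges spot fluorescence near 667 nm with signal-to-noise over triplicate slides.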 The settings on record: probe aLAP1, fluorescence, higher = more signal.
For the next assay, the system named is Sam68 (KHDRBS1). Put plainly: Sam68 small-molecule binders, primary screen, biochemical, small-molecule microarray, 635 nm fluorescence (AID 1125).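 Also: score merges 667 nm channel intensity with signal to noise over triplicate slides.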 The settings on record: small-molecule microarray binding, higher = more signal.
Assay [7] concerns Chordin-like protein 2 (CHRDL2). Put plainly: CHRDL2 small-molecule binders, primary screen, biochemical, small-molecule microarray, 635 nm fluorescence (AID 1126).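 Also: printed compound slides probed with Chrdl2 protein at 4 µg/mL for 1 h at 4 C; score merges 667 nm emission intensity with signal to noise over three replicate slides.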 Particulars: small-molecule microarray binding, fluorescence 635 nm; higher = more signal.
The target in assay [8] is Concanavalin-A (Canavalia ensiformis) (UniProt P02866). Put plainly: ConA small-molecule binders, primary screen, artefact control for SMM control protein annotation, biochemical, small-molecule microarray, Alexa647 label, 635 nm (AID 1127).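 Also: z combines 667 nm emission intensity with signal-to-noise across three replicate slides.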 Particulars: ConA-A647 binding fluorescence, higher = more signal.
Sequence of Concanavalin-A (Canavalia ensiformis) (P02866 whole entry, looked up): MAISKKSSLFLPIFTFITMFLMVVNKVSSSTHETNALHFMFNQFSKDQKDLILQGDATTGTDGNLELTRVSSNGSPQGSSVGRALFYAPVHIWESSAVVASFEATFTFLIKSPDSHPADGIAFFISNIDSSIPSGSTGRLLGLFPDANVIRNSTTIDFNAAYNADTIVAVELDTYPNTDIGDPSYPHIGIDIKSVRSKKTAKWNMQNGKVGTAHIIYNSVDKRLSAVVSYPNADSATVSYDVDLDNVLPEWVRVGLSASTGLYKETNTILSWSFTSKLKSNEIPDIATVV

Sequence of Albumin (Bos taurus) (P02769 whole entry, looked up): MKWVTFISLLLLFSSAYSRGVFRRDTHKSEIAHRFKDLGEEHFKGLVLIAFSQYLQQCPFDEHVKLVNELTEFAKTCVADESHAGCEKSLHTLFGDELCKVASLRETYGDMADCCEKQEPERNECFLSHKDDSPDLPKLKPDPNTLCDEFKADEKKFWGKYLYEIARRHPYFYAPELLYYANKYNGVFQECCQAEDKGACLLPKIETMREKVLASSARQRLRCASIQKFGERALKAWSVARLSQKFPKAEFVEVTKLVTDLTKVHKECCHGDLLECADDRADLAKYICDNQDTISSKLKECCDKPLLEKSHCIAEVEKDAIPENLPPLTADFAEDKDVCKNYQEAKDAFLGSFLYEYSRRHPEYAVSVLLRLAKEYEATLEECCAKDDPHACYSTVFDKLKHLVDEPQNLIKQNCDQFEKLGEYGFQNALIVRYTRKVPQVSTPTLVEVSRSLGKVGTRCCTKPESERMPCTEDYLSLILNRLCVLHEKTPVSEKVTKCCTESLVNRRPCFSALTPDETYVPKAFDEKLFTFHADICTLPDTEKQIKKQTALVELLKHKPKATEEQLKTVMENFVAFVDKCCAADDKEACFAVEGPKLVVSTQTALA

On to `CC(C)c1ccc(NN2C(C(O)c3cc(C(F)(F)F)cc(C(F)(F)F)c3)C=CC3C(=O)N(c4ccccc4)C(=O)C32)cc1` (stereo not given), for which the composite z-score in the assay with Albumin (Bos taurus) stood at 0.588; in assay [2], 0.0203; in assay [3], 0.0506; in assay [4], 0.489; in assay [5], 2.43; in assay [6] it was 0.152. The results for the composite z-score (with Sam68 (KHDRBS1); in assay [7]; in [8]) were 0.924, -0.219 and 0.568, respectively. The composite Z-score in assay [1] was -0.117 (inactive).

`O=C1OCCC/C=C\[C@H]2OC34C=CCN(Cc5ccccc5)C(=O)[C@H]3N(CCCCCCO)C(=O)[C@@H]4C12` (stereo not given in full): the composite z-score with Albumin (Bos taurus) is -0.449; in [2] it was -0.262; in assay [3], -0.141; in assay [4], 0.893; in [5], -0.19; in assay [6], 0.468. Further, the figures for the composite z-score (in the assay with Sam68 (KHDRBS1); in [7]; in [8]) were 0.139, -1.24 and -1.3, respectively. In addition, the composite Z-score in [1] is 0.986 (inactive).

On to `COC(=O)[C@@]1(Cc2ccccc2)[C@H]2c3cc(C(=O)N(C)C)n(CCSCCO)c3C[C@H]2CN1C(=O)c1ccccc1`, for which the composite z-score with Albumin (Bos taurus) was 0.569; in assay [2], 0.0893; in assay [3] it was 0.0577; in [4], 0.801; in assay [5] it was 2.26; in assay [6], -0.154. Further, the composite z-score in the assay on Sam68 (KHDRBS1) was 0.555; in assay [7], -0.25; in assay [8], 0.523. Also, the composite Z-score in [1] was 0.376 (inactive).

In the case of `CC(C)C[C@@H]1NC(=O)[C@H]2C[C@@H](C(=O)NCCCCCCN)[C@@H](c3ccc(O)cc3)N2C1=O`, the composite z-score in the assay with Albumin (Bos taurus) was 0.0662; in [2], -0.0023; in assay [3] it was 0.171; in assay [4] it was 0.728; in assay [5], 2.16; in [6], 0.627. Moreover, the composite z-score in the assay with Sam68 (KHDRBS1) is 0.633; in [7], 1.22; in assay [8] it was 1.18. Moreover, the composite Z-score in assay [1] is 0.0781 (inactive).

For the compound `CC(C)C[C@@H]1NC(=O)[C@@H]2C[C@H](C(=O)NCCCCCN)[C@H](c3cccc(OCCO)c3)N2C1=O`, the composite z-score in the assay with Albumin (Bos taurus) was 1.02; in assay [2] it was 0.0992; in [3] it was -0.17; in assay [4], 0.813; in [5], 1.03; in [6], 1.16. The composite z-score with Sam68 (KHDRBS1) is 0.839; in [7], 0.0186; in assay [8], 1.2. Also, the composite Z-score in assay [1] is 0.425 (inactive).

`CCOC(=O)[C@H]1C/C=C/C[C@H](C(=O)OCC)C(=O)O[C@H]2[C@@H](OC)O[C@H](CO)[C@@H](OC(=O)Nc3cccc(F)c3)[C@@H]2OC1=O`: the composite z-score in the assay with Albumin (Bos taurus) was determined as 0.407; in assay [2], 1.06; in assay [3] it was 0.0593; in assay [4] it was 0.66; in [5] it was 1.86; in assay [6], 0.903. The results for the composite z-score (in the assay on Sam68 (KHDRBS1); in assay [7]; in assay [8]) were 1.19, 0.306 and 0.189, respectively. Also, the composite Z-score in assay [1] is 0.46 (inactive).

In the case of `CCCC[C@@H]1C[C@H]1[C@@H](NC(=O)c1ccco1)c1ccc(Cl)cc1`, the composite z-score with Albumin (Bos taurus) was 0.796; in assay [2], 0.193; in assay [3], -0.0164; in [4], 0.637; in [5], 1.99; in assay [6], 0.65. The composite z-score was 1.33 in the assay with Sam68 (KHDRBS1), -0.414 in assay [7] and 1.07 in assay [8]. Moreover, in [1], the composite Z-score was -0.0717 (inactive).

On to `CN1C2C=C(CCCO)C(C3C(=O)N(C(N)=O)C(=O)C32)C1c1ccc(CN2CCCC2)cc1` (stereo not given), for which the composite z-score with Albumin (Bos taurus) is -1.07; in assay [2], -0.326; in assay [3] it was -0.152; in assay [4] it was -0.452; in [5] it was -0.0732; in [6], -0.579. For the same compound, the composite z-score in the assay on Sam68 (KHDRBS1) was -1.18; in assay [7] it was -0.686; in assay [8], -0.34. The composite Z-score in assay [1] is -0.275 (inactive).

With `C=CCNC(=O)[C@H]1[C@@H]2C(=O)O[C@@H](c3ccccc3)[C@@H](c3ccccc3)N2[C@@H](c2ccc(O)cc2)[C@]12C(=O)N(C(=O)OCCOC)c1ccc(C#CCNC(N)=O)cc12`, the composite z-score with Albumin (Bos taurus) is -0.213; in assay [2], 0.0955; in [3] it was 0.0313; in assay [4], 0.484; in assay [5], 0.275; in [6], 0.0793. Also, the composite z-score was determined as 1.13 in the assay with Sam68 (KHDRBS1), 0.64 in assay [7] and 0.932 in [8]. The composite Z-score in assay [1] was 0.384 (inactive).

Take `CC(CO)N1C(=O)[C@@H]2C3C(=O)OCCC/C=C\[C@H]3OC23C=CCN(c2ccc4ccccc4c2)C(=O)[C@@H]13` (stereo not given in full): the composite z-score with Albumin (Bos taurus) was 0.611; in assay [2], -0.219; in assay [3] it was -0.115; in [4], 0.0684; in assay [5], -0.519; in assay [6], -0.377. Further, the composite z-score in the assay on Sam68 (KHDRBS1) was -0.704; in [7] it was -0.535; in assay [8], -0.172. The composite Z-score in assay [1] is -0.0775 (inactive).

Take `CCCCN1CC=CC23O[C@@H]4/C=C\CCC(C)OC(=O)C4[C@H]2C(=O)N(CCCCCO)[C@@H]3C1=O` (stereo not given in full): the composite z-score with Albumin (Bos taurus) was -1.05; in [2], -0.422; in assay [3], -0.126; in assay [4], 0.867; in assay [5], -0.427; in assay [6] it was 1.34. The composite z-score was -0.287 in the assay with Sam68 (KHDRBS1), -1.4 in [7] and -1.09 in [8]. In assay [1], the composite Z-score is 0.114 (inactive).

For the compound `COc1ccc(CCNC(=O)[C@@]2(C)c3ccccc3C(=O)N(Cc3cc(F)cc(C(F)(F)F)c3)[C@H]2c2ccc(CO)cc2)cc1`, the composite z-score in the assay with Albumin (Bos taurus) was -0.825; in assay [2] it was -0.189; in [3], -0.054; in assay [4], 0.726; in assay [5], 1.71; in assay [6], 0.54. The composite z-score is -0.342 in the assay with Sam68 (KHDRBS1), 0.126 in assay [7] and -0.307 in [8]. In [1], the composite Z-score is 0.633 (inactive).

Turning to `COc1ccc(C#Cc2ccc3c(c2)[C@]2(C(=O)N3)[C@H](c3ccccc3OCCO)N3[C@H](c4ccccc4)[C@H](c4ccccc4)OC(=O)[C@H]3[C@@H]2C(=O)O)cc1`, the composite z-score in the assay with Albumin (Bos taurus) is 0.702; in [2], 0.671; in assay [3], 0.114; in assay [4] it was 0.473; in [5] it was 2.27; in assay [6], 0.649. For the same compound, the composite z-score with Sam68 (KHDRBS1) is 1.3; in assay [7], -0.0011; in assay [8], 1.15. In [1], the composite Z-score was -0.274 (inactive).

`CS(=O)(=O)CCOC(=O)C1=CC(CCCO)=CC(c2ccc(CN3CCCC3)cc2)N(Cc2cc3c(cc2Br)OCO3)C=C1C(=O)OCCS(C)(=O)=O` (stereo not given): the composite z-score in the assay with Albumin (Bos taurus) is 0.649; in assay [2] it was 0.165; in assay [3], -0.0163; in assay [4] it was 0.804; in assay [5] it was 1.78; in [6], 1.31. Further, the composite z-score in the assay with Sam68 (KHDRBS1) is 1.31; in assay [7], 0.373; in assay [8], 1.08. In [1], the composite Z-score was 1.09 (inactive).

On to `O=C(NCc1ccccc1)[C@@]1(CCS(=O)(=O)c2ccccc2)N=C(c2ccc(OCCCO)cc2)O[C@H]1c1ccccc1`, for which the composite z-score is 1.01 in the assay with Albumin (Bos taurus); 0.471 in assay [2]; -0.0128 in assay [3]; 0.615 in [4]; 3.07 in [5]; 0.557 in assay [6]. Further, the composite z-score in the assay with Sam68 (KHDRBS1) was 1.29; in assay [7] it was -0.481; in assay [8], 1.16. In addition, the composite Z-score in [1] was 0.198 (inactive).

For `CCOC(=O)C=Cc1cc([N+](=O)[O-])ccc1O`, the composite z-score in the assay with Albumin (Bos taurus) was -0.307; in assay [2], 0.0209; in assay [3], -0.0162; in assay [4] it was 0.802; in assay [5] it was 0.751; in assay [6], 0.422. The results for the composite z-score (in the assay with Sam68 (KHDRBS1); in assay [7]; in [8]) were 0.471, -1.26 and -0.0123, respectively. Moreover, the composite Z-score in [1] is -0.26 (inactive).

For the compound `O=C1O[C@H](c2ccccc2)[C@H](c2ccccc2)N2[C@H]1[C@@H](C(=O)O)[C@]1(C(=O)Nc3ccc(C#CC4=CCCCC4)cc31)[C@H]2c1ccccc1OCCO`, the composite z-score with Albumin (Bos taurus) was 0.871; in [2], 0.806; in assay [3], 0.0062; in [4], 0.602; in assay [5] it was 2.06; in [6] it was 0.834. Besides, the composite z-score in the assay on Sam68 (KHDRBS1) came to 1.31; in assay [7] it was 0.401; in [8], 1.19. Moreover, in assay [1], the composite Z-score was 0.685 (inactive).

Source of the values: PubChem BioAssay.
